PubChem BioAssay AID624483 (NMMLSC, 2012)
Out of some 360,000 compounds screened, about 11,000 (3.1%) were called active. Another 2% or so got no clear call; they are omitted. Cut-off read from the data, not from the text of the source: active = fluorescence intensity above about 16000; inconclusive = no clear call, values can overlap the other calls; inactive = below that. Only a selection was taken, and actives are over-represented in it overall.

Test: compound fluorescence in toxin protease inhibitor counterscreen, primary screen, artefact control for toxin protease inhibitor project, biochemical, multiplex microsphere, HTS (AID 624483)
Conditions: compound autofluorescence counterscreen, microsphere flow cytometry; active compounds read high

Row | SMILES | fluorescence intensity
1 | CCOC(=O)[C@]12CCCC=C1N(Cc1ccc(Cl)cc1Cl)C(=O)[C@H](CC(=O)N1CCCCC1)C2 | 6000 (inactive)
2 | CC1CCN(C(=O)c2cc3nc(C4CC4)cc(C(F)(F)F)n3n2)CC1 | 3040 (inactive)
3 | O=C(CSc1nnc(Cn2cnc3ccccc32)o1)c1ccccc1 | 4020 (inactive)
4 | COc1ccc(C(C(=O)NC2CCCC2)N(CCCO)C(=O)Cn2nnc(-c3ccc(C)o3)n2)cc1 (configuration not stated) | 5780 (inactive)
5 | CC(C)C[C@H]1CNC(=S)N1C[C@H]1CCCN1C[C@H](Cc1ccc(O)cc1)N1C[C@H](Cc2ccc(O)cc2)N(CC2CCCCC2)C1=S | 6520 (inactive)
6 | O=[N+]([O-])c1ccc(NCCCN2CCOCC2)c(Cl)c1 | 22800 (active)
7 | COc1ccc(NC(=S)N2CCc3cc(OC)c(OC)cc3C2)cc1 | 5760 (inactive)
8 | O=C(NC(=S)Nc1ccc(NC(=O)c2cccs2)cc1)c1ccc([N+](=O)[O-])cc1 | 8970 (inactive)
9 | O=C1NC[C@H](CCCCN2C[C@H](Cc3ccc(O)cc3)N(CCc3ccccc3)C(=O)C2=O)N(CCc2ccccc2)C1=O | 5840 (inactive)
10 | C=CCn1c(SCC(=O)NCc2ccccc2)nnc1-c1cc(Br)ccc1O | 20700 (active)
11 | COC(=O)c1sc2ncccc2c1OCc1ccc(Cl)cc1Cl | 23500 (active)
12 | O=Cc1c(NCCCN2CCCC2=O)c2ccccc2[nH]c1=O | 3940 (inactive)
13 | CCC(C)(C)c1ccc(OCC(=O)N(C)C)c(C(C)(C)CC)c1 | 4730 (inactive)
14 | CC(C)c1ccc(CC(=O)N2CCC2(C)C(=O)NS(=O)(=O)c2ccc(C(C)(C)C)cc2)cc1 (configuration not stated) | 2850 (inactive)
15 | O=C(O)c1ccccc1-c1cccc2nncn12 | 3820 (inactive)
16 | Cc1ccsc1-c1cc(C(=O)O)c2c(ccc3ccccc32)n1 | 3620 (inactive)
17 | Cc1ccc(C)c(NC(=O)c2ccc3nccnc3c2)c1 | 4320 (inactive)
18 | COc1cc(Cl)cc(C2NC(=O)NC(C)=C2C(=O)NCc2ccccc2)c1O (configuration not stated) | 6250 (inactive)
19 | Cc1ccc(-n2c(CNc3ccc(F)cc3)nnc2SCC(=O)N2CCOCC2)cc1 | 4740 (inactive)
20 | COc1ccc(-c2csc(Nc3cccc(C)n3)n2)cc1OC | 3770 (inactive)
21 | CCOC(=O)CNC(=O)CN1C(=O)CCSc2ccccc21 | 20800 (active)
22 | CCCC(C)n1[nH]c(=O)c2c1NC(=O)CSC2c1ccc(OC)c(OC)c1 (configuration not stated) | 20600 (active)
23 | CN(C(=O)c1cccc(NC(=O)C2CCN(C(=O)OC(C)(C)C)CC2)c1)C1CCC1 | 4250 (inactive)
24 | Cc1ccc(S(=O)(=O)N2CC[C@H]3[C@@H](C2)C(=O)C[C@@H](c2ccccc2)N3S(=O)(=O)c2ccc(C)cc2)cc1 | 6280 (inactive)
25 | O=C1CCc2cc(S(=O)(=O)N3CCC(C(=O)NCc4ccccc4Cl)CC3)ccc2N1 | 5010 (inactive)
26 | CC(=O)c1cccc(NC(=O)[C@@H](NC(N)=O)C(C)C)c1 | 3400 (inactive)
27 | CCN1CCN(C2CCCCC2NS(=O)(=O)c2ccc(Cl)cc2)CC1 (configuration not stated) | 5580 (inactive)
